Assay results as given in PubChem BioAssay AID1053205 (Broad Institute, 2014).
Potency and affinity values are given separately. Inconclusive results are not listed. Calls of active or inactive are those of the source.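 How the source made its calls: active means compounds lowering the FRET ratio whose fitted half-maximal concentration is at most twice their top tested dose; inconclusive means flat partial drop between 30 and 70 percent, or bad fit; inactive means the rest.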

Molecular target: Voltage-dependent L-type calcium channel subunit alpha-1D (Homo sapiens) (UniProt Q01668)
Test: disruptors of CaV1.3 IQ/ICDI domain association – cell-based, HEK293, YFP-IQ/CFP-ICDI FRET, cherry-picks, dose response (AID 1053205)
Settings: HEK293 YFP-IQ/CFP-ICDI FRET ratio, 10 min; series mostly up to 35 µM

Sequence of Voltage-dependent L-type calcium channel subunit alpha-1D (Homo sapiens) (Q01668 whole entry, looked up, the tested form may be a part): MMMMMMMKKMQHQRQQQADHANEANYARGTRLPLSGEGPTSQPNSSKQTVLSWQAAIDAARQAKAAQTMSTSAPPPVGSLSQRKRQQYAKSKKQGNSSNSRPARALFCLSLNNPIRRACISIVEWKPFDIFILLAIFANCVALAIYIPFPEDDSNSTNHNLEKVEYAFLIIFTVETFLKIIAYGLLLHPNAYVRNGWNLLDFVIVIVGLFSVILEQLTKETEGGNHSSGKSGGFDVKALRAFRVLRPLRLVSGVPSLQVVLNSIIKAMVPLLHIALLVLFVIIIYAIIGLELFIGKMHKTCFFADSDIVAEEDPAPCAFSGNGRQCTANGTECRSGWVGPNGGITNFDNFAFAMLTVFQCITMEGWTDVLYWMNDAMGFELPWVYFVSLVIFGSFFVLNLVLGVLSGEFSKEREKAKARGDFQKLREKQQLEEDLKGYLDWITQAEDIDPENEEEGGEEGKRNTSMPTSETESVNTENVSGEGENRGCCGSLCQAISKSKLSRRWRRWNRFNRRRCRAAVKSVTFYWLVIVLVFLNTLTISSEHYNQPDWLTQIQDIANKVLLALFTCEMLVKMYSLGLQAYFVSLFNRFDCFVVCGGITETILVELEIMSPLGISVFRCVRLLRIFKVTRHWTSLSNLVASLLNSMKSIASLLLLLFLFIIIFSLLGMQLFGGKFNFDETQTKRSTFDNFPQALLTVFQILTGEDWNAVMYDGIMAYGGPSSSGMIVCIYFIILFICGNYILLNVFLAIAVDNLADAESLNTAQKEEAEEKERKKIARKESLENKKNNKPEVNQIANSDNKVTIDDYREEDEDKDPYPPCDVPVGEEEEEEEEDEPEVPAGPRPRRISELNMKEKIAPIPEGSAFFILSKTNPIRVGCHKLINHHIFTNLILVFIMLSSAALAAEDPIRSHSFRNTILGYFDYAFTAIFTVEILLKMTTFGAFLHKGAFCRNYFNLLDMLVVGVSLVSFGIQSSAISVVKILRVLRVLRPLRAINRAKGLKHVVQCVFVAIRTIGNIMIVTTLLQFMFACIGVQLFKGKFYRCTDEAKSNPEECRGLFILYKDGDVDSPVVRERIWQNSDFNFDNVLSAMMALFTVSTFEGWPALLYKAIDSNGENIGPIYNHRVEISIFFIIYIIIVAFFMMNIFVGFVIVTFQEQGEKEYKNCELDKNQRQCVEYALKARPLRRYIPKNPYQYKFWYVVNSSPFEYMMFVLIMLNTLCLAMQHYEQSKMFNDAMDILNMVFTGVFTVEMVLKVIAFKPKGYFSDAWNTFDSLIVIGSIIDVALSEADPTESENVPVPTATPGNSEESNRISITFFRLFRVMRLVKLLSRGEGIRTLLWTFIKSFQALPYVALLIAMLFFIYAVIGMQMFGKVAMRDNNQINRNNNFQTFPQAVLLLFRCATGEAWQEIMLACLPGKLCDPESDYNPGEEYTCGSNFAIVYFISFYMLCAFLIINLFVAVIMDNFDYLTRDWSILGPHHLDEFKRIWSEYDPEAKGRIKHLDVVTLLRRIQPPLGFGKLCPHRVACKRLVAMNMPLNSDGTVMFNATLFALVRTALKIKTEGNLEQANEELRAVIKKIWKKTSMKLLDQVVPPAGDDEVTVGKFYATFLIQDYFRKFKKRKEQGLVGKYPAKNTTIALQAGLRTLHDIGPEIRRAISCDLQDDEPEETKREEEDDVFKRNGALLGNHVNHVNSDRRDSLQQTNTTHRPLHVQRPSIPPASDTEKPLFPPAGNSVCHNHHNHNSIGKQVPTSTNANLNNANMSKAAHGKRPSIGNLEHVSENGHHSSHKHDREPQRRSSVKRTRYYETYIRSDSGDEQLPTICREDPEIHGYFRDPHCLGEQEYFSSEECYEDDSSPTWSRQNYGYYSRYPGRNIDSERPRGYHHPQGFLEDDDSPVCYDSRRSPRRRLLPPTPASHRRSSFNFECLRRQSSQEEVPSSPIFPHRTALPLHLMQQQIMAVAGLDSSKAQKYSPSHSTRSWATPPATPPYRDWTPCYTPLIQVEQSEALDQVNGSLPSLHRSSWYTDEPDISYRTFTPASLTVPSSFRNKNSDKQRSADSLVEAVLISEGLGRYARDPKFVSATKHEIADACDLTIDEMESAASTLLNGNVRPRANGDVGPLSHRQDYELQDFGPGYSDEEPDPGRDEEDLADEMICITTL

outcome, inactive:
COc1ccccc1C(=O)c1cc2ccc(O)cc2oc1=O
Nc1nc(-c2cc(O)ccc2[N+](=O)[O-])cc(-c2ccccc2)c1[N+](=O)[O-]
COc1ccc(C[C@H]2CN3C(=NC[C@@H]3Cc3ccccc3)N2CCNC(=O)CCC2CCCCC2)cc1
CCOCCCNc1c(CC)c(C)c(C#N)c2nc3ccccc3n12
CC(=O)c1cc2c(ccc3ccccc32)oc1=O
O=C(NNc1c2ccccc2nc2ccccc12)c1ccc(O)cc1
CCOc1ccc(C2C(C#N)=C(N)Oc3cc(O)ccc32)cc1OCC (centres undefined)
O=C(NNc1cc(N2CCCC2)nc(N2CCCC2)n1)c1ccc([N+](=O)[O-])cc1
COc1ccc(C2CC(c3cccs3)=NN2c2nc(C)c(C(C)=O)s2)cc1OC (centres undefined)
CCC(=O)NCCCNc1nc2c(C)cccc2cc1C#N
CCOC(=O)C1CCCN(CCCc2ccccc2)C1 (centres undefined)
Cc1ccc(C(=O)OCC(=O)Nc2c(C)nn(-c3ccccc3)c2C)c(O)c1
O=C(Cn1ccc([N+](=O)[O-])n1)N1CCCCCC1
O=c1oc2cc(O)ccc2cc1-c1nc2ccccc2o1
O=C(CCCn1c(=O)c2sccc2n(Cc2cc(=O)n3ccccc3n2)c1=O)NCc1ccco1
CCOc1ccc(C(=O)c2cc3ccc(O)cc3oc2=O)cc1
CSc1ccc(Cn2c(C)c(C(=O)NCCC#N)sc2=O)cc1
CCc1nnc(NC(=O)c2ccc(-c3ccccc3F)o2)s1
O=C(CCCN1C(=O)CSc2ncccc21)N1CCN(Cc2ccccc2)CC1
